Screening results as filed in PubChem BioAssay.
Hits are enriched below; roughly 2.3% of the tested compounds scored in any of these assays.
IL2 activator: qHTS of IL-2 Activators; activation, % (series mostly up to about 46 µM); 0.065% of 360,000 active; IL-2 activation reporter assay, cell-based qHTS; stimulated with anti-CD3/CD4/CD28 beads; in transgenic mouse T cells; in the data active = activation above about 50%; inconclusive = mostly about 30% to 49%
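Unstimulated transgenic mouse T cells; 60-min compound exposure; bead-based TCR/CD4/CD28 stimulation; 18 h culture, 37 degrees C; dual fluorescence (EGFP, DsRed) plate cytometry.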
Nrf2 block: Nrf2 qHTS screen for inhibitors. A549 ARE-Fluc reporter, luciferase luminescence, 18-24 h. Potency, µM (titrated, usually from 46 µM), actives largely listed as inhibitors. 2.1% of 360,000 active. AID 504444, 2011; also: nearly all actives have a fitted effect of over 60% in size
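Reporter: ARE-Fluc in A549. Exposure: 18-24 h, 37 °C, 5% CO2, 5% FBS OPTI-MEM. Readouts: fluorescent cytotoxicity (CellTiter-Fluor), then luminescent Nrf2 signal after BugLite.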
A549 viability: Nrf2 qHTS screen for inhibitors: counterscreen for cytotoxicity. AID 504648, 2011. Potency, µM (top dose mostly 46 µM), actives largely listed as inhibitors. A549 ARE-Fluc cells, CellTiter-Fluor viability, 18-24 h. 0.16% of 390,000 active
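A549 ARE_Fluc cells in 5% FBS OPTI-MEM were exposed to compounds in concentration-response for 18-24 h at 37 deg C. Viability was read by CellTiter-Fluor fluorescence (Ex 405/Em 525) after 30 min, before the luciferase read.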
Nrf2 activator: qHTS of Nrf2 Activators; AREc32 ARE-luciferase reporter (MCF7-derived line), luminescence, 24 h; Potency, µM (highest dose often 46.1 µM), actives largely listed as activators; 0.31% of 410,000 active; also: nearly all actives have a fitted effect of over 65% in size
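Each well held 1000 AREc32 cells, which were incubated with compound for 24 hr at 37 deg C after overnight attachment, and ARE reporter activity was quantified by firefly luciferase luminescence.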
Of the large screens only hits and unclear results are named; the others gave an inactive call. Unless noted, calls follow the shape of the dose curve; as a rule, active = well fitted curve in the direction sought with a large enough effect; inconclusive = small, poorly fitted or top-dose-only effect, or another doubt; inactive = no such curve, though single readings can be large; an effect the other way counts as inactive or inconclusive.

Cc1ccc(NS(=O)(=O)c2ccc(-c3cc(C)no3)cc2)c(C)c1	Nrf2 block inconclusive (no result: IL2 activator)
O=C(C=Cc1cccs1)c1ccc(Cl)s1	Nrf2 activator 22µM
Fc1ccc(N/N=C2/CC(c3ccccc3)Oc3ccccc32)c(F)c1 (configuration not stated)	Nrf2 activator 12.6µM
COc1ccc(-c2nnc(NC(=O)c3ccc(S(=O)(=O)N4CCCc5ccccc54)cc3)o2)cc1	Nrf2 block 14µM, A549 viability inconclusive
O=C(NNC(=S)Nc1cccc(Cl)c1)c1ccccc1OC(F)F	Nrf2 block 21µM
COc1ccc(S(=O)(=O)Nc2cc(C(=O)NC(C)C)ccc2N2CCOCC2)cc1	none
Clc1ccccc1-c1nc(-c2cccnc2)no1	Nrf2 block inconclusive, Nrf2 activator inconclusive
C[C@]12c3[nH]c4ccccc4c3CCN1C(=O)C(CC(=O)NCC13CC4CC(CC(C4)C1)C3)C[C@@H]2C(=O)N1CCCCC1 (some centres not stated)	Nrf2 block 16.4µM
Cc1csc(N(C)C(=O)CSc2nnc(COc3cccc4ccccc34)o2)n1	Nrf2 block 20.6µM
O=C(Cc1cccc2ccccc12)NCC(=O)N1CCN(Cc2cccc(C(F)(F)F)c2)CC1	Nrf2 block 21µM
Cc1cc(Nc2cccc(Cl)c2)nc2ccc(NC(=O)c3ccc(F)cc3Cl)cc12	Nrf2 block inconclusive (no result: IL2 activator)
CC(=O)Nc1ccc(S(=O)(=O)Nc2ccc(C)c(C)c2)cc1	Nrf2 block inconclusive (no result: IL2 activator, Nrf2 activator)
CCC(/C=C1\Sc2ccc(OC)cc2N1CCO)=C\c1sc2ccc(OC)cc2[n+]1CCO	Nrf2 block inconclusive, A549 viability 21µM, Nrf2 activator inconclusive
O=S(=O)(NCc1cccnc1)c1cccn1-c1ncc(C(F)(F)F)cc1Cl	Nrf2 block 16µM
Cc1ccccc1Cn1cc(CCC(=O)NC(C)c2ccccc2)c2ccccc21 (configuration not stated)	none (no result: IL2 activator)
CSc1ncccc1C(=O)Nc1cccc(S(=O)(=O)N(C)c2ccccc2)c1	Nrf2 block 12µM
Cn1c(=O)c2[nH]c(C3CC=CCC3)nc2n(C)c1=O (configuration not stated)	Nrf2 block inconclusive
O=C(Nc1ccc(F)cc1F)c1csc(-c2cccs2)n1	Nrf2 block inconclusive, Nrf2 activator 10µM
COc1ccc(CNC(=O)c2cc(-c3ccc(C)c(C)c3)n[nH]2)cc1	none (no result: IL2 activator)
Cc1noc(C)c1COc1ccccc1C(=O)NNC(=O)c1ccc(F)cc1	none
COC(=O)c1ccsc1NC(=O)CCS(=O)(=O)c1ccc(Cl)cc1	Nrf2 activator 16µM
CC/C(=N/Nc1cccc(C)c1)c1cnnc(SC)n1	IL2 activator 190
O=[N+]([O-])c1ccc(/C=N/N=C/c2ccc([N+](=O)[O-])o2)o1	Nrf2 block inconclusive, A549 viability 21µM, Nrf2 activator 4µM
CCOC(=O)C(CC)Sc1c(CC)cnc2c1c(=O)n(C)c(=O)n2C (configuration not stated)	none (no result: IL2 activator, Nrf2 block)
Cn1c(=O)c2c(nc(NCc3ccccc3)n2Cc2ccccc2)n(C)c1=O	Nrf2 block inconclusive (no result: IL2 activator)
COc1ccc(C(=O)NCC(=O)OCC(=O)c2ccc3ccccc3c2)cc1	Nrf2 block inconclusive (no result: IL2 activator, Nrf2 activator)
CCc1nnc2sc(-c3ccc(NC(=O)c4ccc5c(c4)OCCO5)cc3)nn12	Nrf2 block 2.59µM
C[C@]12c3[nH]c4ccccc4c3CCN1C(=O)C(CC(=O)NCC13CC4CC(CC(C4)C1)C3)C[C@@H]2C(=O)N1CCOCC1 (some centres not stated)	none
CCOC(=O)c1sc(NC(=O)c2cc3ccccc3o2)nc1C	Nrf2 block inconclusive
COc1cccc(C(=O)N2c3nc(-c4ccco4)nn3C3(CCCCC3)[C@@H]3CCCC[C@@H]32)c1	none (no result: IL2 activator)
Cc1ccc(-n2ncc3c(N4CCCCCC4)ncnc32)cc1	none (no result: IL2 activator, Nrf2 block)
Oc1cccc2ccc(/C=C/c3cccs3)nc12	Nrf2 activator 3.2µM (no result: Nrf2 block)
Cc1nn(CCC(=O)Nc2ccccc2Br)c(=O)c2nn(-c3ccccc3)c(C)c12	none (no result: IL2 activator, Nrf2 block)
O=C(Nc1ccc(F)cc1F)c1cc(Cl)sc1Cl	Nrf2 block inconclusive, Nrf2 activator 14µM
